In PubChem BioAssay (NCATS) one finds Potency and activity (max response) data, which are given here for 24 compounds.

Test [1] is described as follows: Viability qHTS for spleen associated tyrosine kinase inhibitor (SYKi) naive MV4-11 cells (AID 1963823). Also: nearly all actives have a fitted effect of over 40% in size. The method, boiled down:
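Cells: MV4-11, SYK inhibitor naive, 500 per well. Treatment: library compounds, 72 hr, 37 C, 5% CO2. Read-out: CellTiter-Glo luminescence after 10 min RT.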

A short description of test [2]: Viability qHTS for spleen associated tyrosine kinase inhibitor (SYKi) drug resistant MV4-11 cells (AID 1963824). Also: nearly all actives have a fitted effect of over 35% in size. The method, boiled down: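 CellTiter-Glo luminescence, read 10 min after reagent addition, reports viability after a 72 hr compound exposure. Cells are an MV4-11 line made resistant to SYK inhibition, seeded at 500 per well onto compound-containing plates.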

Test [3] is described as follows: Cellular viability qHTS for adrenocortical cancer (ACC) cell line SW-13 (AID 1963989). Also: nearly all actives have a fitted effect of over 65% in size.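 As to activity (max response): cells grown in serum-free medium with ITS supplement; % is scaled to controls: 0 for no effect and ±100 for the full control effect.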 To be noted: SW-13 ACC cells viability, CellTiter-Glo, 48 h; activity (max response): active compounds read low. The method, boiled down: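 Compound titrations (up to 46 uM final, in DMSO) were applied to SW-13 cells for 48 h at 37C/5% CO2. Reading used CellTiter-Glo after 20 min at room temperature; fitted curves yielded IC50 and efficacy.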

Test [4] in a line: Cellular viability qHTS for adrenocortical cancer (ACC) cell line NCI-H295R (AID 1963990). Also: nearly all actives have a fitted effect of over 60% in size. The method, boiled down: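 Readout: CellTiter-Glo luminescence, 20 min RT. Exposure: 48 h, 37C/5% CO2. Cells: NCI-H295R, ITS-DMEM serum-free. Range: up to 46 uM. Analysis: 4PL fit, IC50 plus efficacy.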

Where “and” joins values, the source holds several entries; their conditions need not be identical. Equal values may be shown once. Records with an inconclusive call do not appear. Unmarked numbers belong to inactive results. Calls of active or inactive are those of the source. Calls follow the shape of the dose curve; as a rule, active = well fitted curve in the direction sought with a large enough effect; inconclusive = small, poorly fitted or top-dose-only effect, or another doubt; inactive = no such curve, though single readings can be large; an effect the other way counts as inactive or inconclusive.
Potency is read from the fitted curve at half-maximal effect.

For `CO[C@H]1/C=C/O[C@@]2(C)Oc3c(C)c(O)c4c(O)c(c5c(c4c3C2=O)=NC2(CCN(CC(C)C)CC2)N=5)NC(=O)/C(C)=C/C=C/[C@H](C)[C@H](O)[C@@H](C)[C@@H](O)[C@@H](C)[C@H](OC(C)=O)[C@@H]1C`, the Potency in test [1] and in test [2] was 18.6 µM (active) each time. For the same compound, the activity (max response) in test [3] is -11.1%. The Potency entry in test [4] is “inactive”.
Consider `CCN1CCCC(OC(=O)C(c2ccccc2)c2ccccc2)C1` (stereo unspecified), for which the Potency result in test [1], in test [2] and in test [4] was “inactive” in each case. Moreover, in test [3], the activity (max response) is -12.5%.
For `c1ccc(-c2ccc(CNc3nc(-c4ccccn4)nnc3-c3ccccc3)cc2)cc1`, the Potency in test [1] was 0.92 µM (active); in test [2], 1.03 µM (active); in test [3] it was 11.2 µM (active); in test [4], 17.8 µM (active).
For `CC1(C)OC2=C(C(=O)c3ccccc3C2=O)[C@H](NCc2ccccc2)[C@@H]1O`, the Potency in test [1] was 2.63 µM (active); in test [2] it was 2.63 µM (active); in test [3], 3.98 µM (active); in test [4], 3.16 µM (active).
Take `CN(C)CCn1nnnc1SCC1=C(C(=O)O)N2C(=O)[C@@H](NC(=O)Cc3csc(N)n3)[C@H]2SC1`: the Potency result in test [1], in test [2] and in test [4] was “inactive” in each case. For the same compound, the activity (max response) in test [3] is 8.48%.
With `Cc1cc(N2CCOCC2)ccc1Nc1nc(NC2CCCCC2)c2[nH]cnc2n1`, the Potency in test [1] is 0.833 µM (active); in test [2], 0.461 µM (active); in test [3], 25.1 µM (active); in test [4] it was 28.2 µM (active).
As to `CN[C@H](CC(C)C)C(=O)N[C@H]1C(=O)N[C@@H](CC(N)=O)C(=O)N[C@H]2C(=O)N[C@H]3C(=O)N[C@H](C(=O)N[C@H](C(=O)O)c4cc(O)cc(O)c4-c4cc3ccc4O)[C@H](O)c3ccc(c(Cl)c3)Oc3cc2cc(c3O[C@@H]2O[C@H](CO)[C@@H](O)[C@H](O)[C@H]2O[C@H]2C[C@](C)(N)[C@H](O)[C@H](C)O2)Oc2ccc(cc2Cl)[C@H]1O`, the Potency entry in test [1], in test [2] and in test [4] was “inactive” each time. Also, in test [3], the activity (max response) was -12.5%.
`Cc1nc2cccc(N)c2c(=O)n1C1CCC(=O)NC1=O` (stereo unspecified): the Potency in test [1] is 0.209 µM (active). Moreover, the Potency result in test [2] and in test [4] was “inactive” in each case. Moreover, the activity (max response) in test [3] was 3.79%.
As for `CCOc1ccc(NS(=O)(=O)c2ccc(N)cc2)nn1`, the Potency result in test [1], in test [2] and in test [4] was “inactive” in each case. Besides, the activity (max response) in test [3] was 7.51%.
Consider `CC(C)(C)c1ccc(C(=O)CCCN2CCC(OC(c3ccccc3)c3ccccc3)CC2)cc1`, for which the Potency was 13.3 µM (active) in test [1], 11.9 µM (active) in test [2], 13 µM (active) in test [3] and 5.8 µM (active) in test [4].
Take `C/C=C/C[C@@H](C)C(=O)[C@H]1C(=O)N[C@@H](C(C)C)C(=O)N(C)CC(=O)N(C)[C@@H](CC(C)C)C(=O)N[C@@H](C(C)C)C(=O)N(C)[C@@H](CC(C)C)C(=O)N[C@@H](C)C(=O)N[C@H](C)C(=O)N(C)[C@@H](CC(C)C)C(=O)N(C)[C@@H](CC(C)C)C(=O)N(C)[C@@H](C(C)C)C(=O)N1C`: the results for the Potency in test [1] and in test [2] were 6.45 µM (active) and 4.07 µM (active), respectively. Also, the activity (max response) in test [3] was 4.11%. Further, in test [4], the Potency entry is “inactive”.
On the same counts, the results for `CC1=NN(c2ccc(C(=O)O)cc2)C(=O)/C1=C/c1ccc(-c2cc(C)c(C)cc2[N+](=O)[O-])o1` are 16.6 µM (active), 18.6 µM (active), 11.6% and “inactive”.
For the compound `C=C1C[C@H]2C=Nc3cc(OCCCOc4cc5c(cc4OC)C(=O)N4CC(=C)C[C@H]4C=N5)c(OC)cc3C(=O)N2C1`, the Potency entry in test [1] and in test [2] was “inactive” each time. For the same compound, the Potency in test [3] was 0.01 µM (active); in test [4] it was 0.1 µM (active).
Regarding `C[C@]12CCC(=O)C=C1CC[C@@H]1[C@@H]2CC[C@@]2(C)[C@H]1CC[C@]2(O)C(=O)CO`, the Potency result in test [1], in test [2] and in test [4] was “inactive” each time. Besides, the activity (max response) in test [3] was -2.88%.
Take `O=C(c1ccc(F)c(F)c1Nc1ccc(I)cc1F)N1CC(O)([C@@H]2CCCCN2)C1`: the Potency in test [1] was 326 nM (active) and 235 nM (active); in test [2], 231 nM (active) and 296 nM (active); in test [3], 12.6 µM (active); in test [4], 5.62 µM (active).
`CCN(CC)CC(=O)OCC(=O)[C@@]1(O)CC[C@H]2[C@@H]3CCC4=CC(=O)CC[C@]4(C)[C@H]3[C@@H](O)C[C@@]21C`: the Potency result in test [1], in test [2] and in test [4] was “inactive” in each case. Moreover, in test [3], the activity (max response) was 11.9%.
Regarding `O=C1NCCN1CCN1CCC(c2cn(-c3ccc(F)cc3)c3ccc(Cl)cc23)CC1`, the Potency in test [1] is 0.668 µM (active); in test [2] it was 1.19 µM (active); in test [3], 10.3 µM (active); in test [4], 4.11 µM (active).
As for `CN1C(C)(C)CCCC1(C)C`, the Potency result in test [1], in test [2] and in test [4] was “inactive” each time. For the same compound, the activity (max response) in test [3] was -4.6%.
On to `CCN[C@H]1CN(CCCOC)S(=O)(=O)c2sc(S(N)(=O)=O)cc21`, for which the Potency entry in test [1], in test [2] and in test [4] was “inactive” throughout. For the same compound, the activity (max response) in test [3] is 7.66%.
In the case of `FC(F)(F)c1ccc(CNc2ccc(Cc3c[nH]c4ncccc34)cn2)cc1`, the Potency in test [1] was 259 nM (active) and 116 nM (active); in test [2] it was 206 nM (active) and 291 nM (active); in test [3], 10 µM (active); in test [4] it was 11.2 µM (active).
In the case of `Cc1c(N(C)C)c(=O)n(-c2ccccc2)n1C`, the Potency result in test [1], in test [2] and in test [4] was “inactive” each time. Further, the activity (max response) in test [3] was 10.1%.
With `CN[C@@H]1[C@H](O)[C@H](NC)[C@H]2O[C@@]3(O)C(=O)C[C@@H](C)O[C@H]3O[C@@H]2[C@H]1O`, the Potency result in test [1], in test [2] and in test [4] was “inactive” throughout. For the same compound, in test [3], the activity (max response) was 16.5%.
With `N#Cc1ccc(COC[C@H]2O[C@@H](n3c(NCc4ccc(Cl)c(Cl)c4)nc4c(N)ncnc43)[C@H](O)[C@@H]2O)cc1`, the Potency in test [1] was 4.68 µM (active); in test [2] it was 2.52 µM (active) and 3.32 µM (active); in test [3] it was 25.1 µM (active). In test [4], the Potency entry was “inactive”.
`O=C(Nc1ccnc(NC(=O)C2CC2)c1)c1c(Cl)cccc1Cl`: the Potency in test [1] was 5.17 µM (active); in test [2], 4.68 µM (active); in test [3] it was 15.8 µM (active); in test [4], 11.2 µM (active).
